Here are results for 21 molecules from PubChem BioAssay (Tox21).

The nature of assay [1]: qHTS assay for small molecules that induce genotoxicity in human embryonic kidney cells expressing luciferase-tagged ATAD5 (AID 651632). Also: nearly all actives have a fitted effect of over 15% in size. Also: potency is read from the fitted curve at half-maximal effect. As to conditions: HEK293T ATAD5-luciferase induction, 16 h; series mostly up to 83.3 µM. The method, boiled down:
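ATAD5-luc HEK293T, 2,000 cells/well; cpd or DMSO pin-transferred; 16 hr, 37C/5% CO2; Amplite 30 min RT; luminescence.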
Background: Quantitative high-throughput screening tests each substance at several concentrations.

Assay [2] in a line: qHTS assay for small molecule agonists of the p53 signaling pathway - cell viability (AID 651633; calls by dose curve; also: nearly all actives have a fitted effect of over 30% in size; also: potency is read from the fitted curve at half-maximal effect). The settings on record: p53RE-bla HCT-116 viability, ATP luminescence, 16 h; series mostly up to 83.3 µM. An outline of the steps: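 p53RE-bla cells, seeded at 4,000 per well and rested 5 h at 37 C/5% CO2, received compounds in DMSO for 16 h at 37 C. CellTiter-Glo was then added, and luminescence was read after 30 min at room temperature to gauge cytotoxicity.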

Assay [3] in a line: qHTS assay for small molecules that induce genotoxicity in human embryonic kidney cells expressing luciferase-tagged ATAD5 - cell viability (AID 651634; calls by dose curve; also: nearly all actives have a fitted effect of over 25% in size; also: potency is read from the fitted curve at half-maximal effect). The settings on record: HEK293T ATAD5-luc cells viability, CellTiter-Fluor, 15.5 h; series mostly up to 83.3 µM. An outline of the steps:
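Fluorescence from CellTiter-Fluor, reporting protease activity within live cells, served as the viability read-out. HEK293T cells carrying luciferase-tagged ATAD5 had been treated with compound for 15.5 hr at 37C.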

Assay [4] in a line: qHTS assay to test for compound auto fluorescence at 590 nm (red) in HepG2 cells (AID 720674). As to conditions: HepG2 autofluorescence, red 540/590 nm, 1 h; series mostly up to 91.3 µM. The method, boiled down: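 Compound auto-fluorescence is scored relative to Rose Bengal sodium, measured at 540/590 nm in live HepG2 cultures after 1 hr compound contact (37 C, 5% CO2).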
Assay [5] is described as follows: qHTS assay to test for compound auto fluorescence at 535 nm (green) in HepG2 cells (AID 720675). The settings on record: green autofluorescence 485/535 nm, 1 h; series mostly up to 91.3 µM.
Assay [6] in a line: qHTS assay to test for compound auto fluorescence at 460 nm (blue) in HEK293 cells (AID 720678). As to conditions: blue autofluorescence 405/460 nm; series mostly up to 91.3 µM. The method, boiled down: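 Cells were seeded and left to adhere for 4-5 hr at 37C. Compounds were then pin-transferred. After an overnight incubation at 37C under 5% CO2, intrinsic fluorescence at 405/460 nm was measured and referenced to triamterene.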

Assay [7] is described as follows: qHTS assay to test for compound auto fluorescence at 590 nm (red) in HEK293 cells (AID 720679). As to conditions: red autofluorescence 540/590 nm; series mostly up to 91.3 µM. An outline of the steps: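 Each well held 2,000 HEK293 cells in medium containing 10% dialyzed FBS. Following 4-5 hr attachment at 37C, 23 nL test compound or DMSO was added; plates sat overnight, and red fluorescence (540/590nm) was recorded.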

The nature of assay [8]: qHTS assay for small molecule disruptors of the mitochondrial membrane potential - cell viability (AID 720634; calls by dose curve; also: nearly all actives have a fitted effect of over 20% in size; also: potency is read from the fitted curve at half-maximal effect). As to conditions: HepG2 viability, ATP luminescence (CellTiter-Glo), 1 h; series mostly up to 83.2 µM. The method, boiled down:
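Cells: HepG2, 2,000/well, attached overnight. Compound 1 hr, 37 C/5% CO2. +m-MPI dye, +CellTiter-Glo 30 min RT. Readout: luminescence (ATP).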

Assay [9] in a line: qHTS assay for small molecule disruptors of the mitochondrial membrane potential (AID 720635). Also: potency is read from the fitted curve at half-maximal effect. As to conditions: HepG2 mitochondrial membrane potential, Mito-MPS dye ratio; series mostly up to 83.2 µM. An outline of the steps: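 HepG2 cells (2,000/well) attached overnight at 37C, then took compound for 1 hr at 37C, 5% CO2. Mito-MPS dye was added for 30 min; fluorescence was read at 490/535 nm (monomers) and 540/590 nm (aggregates).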

The structures appear in SMILES notation. Where “and” joins values, the source holds several entries; their conditions need not be identical. Identical values can stand only once. Results filed as inconclusive are left out. Some structures have more than one record in an assay (separate samples or runs), and their calls can disagree. Calls of active or inactive are those of the source. Unless noted, calls follow the shape of the dose curve; as a rule, active = well fitted curve in the direction sought with a large enough effect in the repeat runs; inconclusive = weak or mixed curves; inactive = no such curve, though single readings can be large; an effect the other way counts as inactive or inconclusive.
% is scaled to controls: 0 for no effect and ±100 for the full control effect.

Regarding `COC(=O)c1cc(Oc2ccc(Cl)cc2Cl)ccc1[N+](=O)[O-]`, the Potency entry in assay [1], in [2], in [3] and in assay [5] was “inactive” each time. Also, the molecule was classed as inactive in assay [4].
As for `Nc1c(Cl)c(Cl)c(Cl)c(Cl)c1Cl`, the Potency result in assay [1], in assay [2], in [3], in [5] and in assay [6] was “inactive” throughout. Further, the call in assay [4] and in assay [7] was inactive.
For `ClCBr`, the Potency entry in [1], in assay [3], in assay [8], in assay [9], in [5] and in [6] was “inactive” in each case. Moreover, the result in assay [4] and in assay [7] was inactive.
Take `[O]=[Cr](=[O])([OH])[O][Cr](=[O])(=[O])[OH]`: the Potency entry in assay [1] and in assay [5] was “inactive” throughout. In addition, the Potency in assay [2] was 19.5 µM (active) [middle of 4 runs]; in assay [8] it was “inactive and 27.6 µM (active) and 30.6 µM (active)”; in assay [9] it was “inactive and 13.8 µM (active) and 27.3 µM (active)”. Besides, the outcome in assay [4] was inactive.
With `CCC[CH2][Sn]([CH2]CCC)([CH2]CCC)[CH2]CCC`, the Potency result in assay [1], in assay [5] and in assay [6] was “inactive” throughout. Also, the Potency in assay [2] was 43.3 µM (active); in assay [3], 19.3 µM (active); in [9], 4.86 µM (active). The outcome in assay [4] and in [7] was inactive.
Take `O=[N+]([O-])c1cccc2cccc([N+](=O)[O-])c12`: the Potency entry in assay [1], in assay [2], in assay [3], in assay [5] and in assay [6] was “inactive” throughout. Further, in assay [9], the Potency was 9.73 µM (active). Further, the call in assay [4] and in [7] was inactive.
Turning to `CSC(C)(C)/C=N/O`, the Potency result in assay [1], in assay [3], in assay [8], in assay [9], in assay [5] and in assay [6] was “inactive” throughout. Besides, the molecule was called inactive in [4] and in [7].
With `Nc1ccc(N=Nc2ccccc2)cc1`, the Potency is 13.7 µM (active) in assay [1] and 41.6 µM (active) in assay [3]. Moreover, the Potency entry in assay [2] and in [5] was “inactive” throughout. Also, the molecule was classed as inactive in assay [4] and in assay [7].
On to `Cc1ccc(C)c2ccccc12`, for which the Potency result in [1], in assay [3], in [8], in assay [9], in assay [5] and in [6] was “inactive” throughout. Moreover, the molecule was called inactive in assay [4] and in assay [7].
For `Cc1c([N+](=O)[O-])cc2c(c1[N+](=O)[O-])C(C)(C)CC2(C)C`, the Potency entry in assay [1], in assay [2], in assay [3], in assay [5] and in [6] was “inactive” each time. Moreover, in [9], the Potency is 30.6 µM (active). Further, the result in [4] and in assay [7] was inactive.
As to `COC(=O)/C=C(\C)OP(=O)(OC)OC`, the Potency result in assay [1], in [2], in assay [3] and in assay [5] was “inactive” in each case. Further, the call in assay [4] and in assay [7] was inactive.
As for `O=S1OCC2C(CO1)C1(Cl)C(Cl)=C(Cl)C2(Cl)C1(Cl)Cl` (stereo unspecified), the Potency result in [1], in [3], in assay [5] and in assay [6] was “inactive” each time. The Potency in assay [2] was 68.7 µM (active) and 54.4 µM (active). Also, in assay [4], the molecule was called inactive.
With `O=C(O)[C@H](O)[C@@H](O)C(=O)O`, the Potency entry in assay [1], in [3], in [8], in [5] and in assay [6] was “inactive” in each case. Also, the molecule was called inactive in assay [4] and in [7].
As for `Cc1cnc2c(C(=O)O)c(Cl)ccc2c1`, the Potency result in assay [1], in [3], in assay [8] and in assay [5] was “inactive” each time. In addition, the molecule was classed as inactive in assay [4] and in [7].
`CNC(=O)CSP(=O)(OC)OC`: the Potency entry in assay [1], in [3], in assay [8], in assay [9] and in assay [5] was “inactive” throughout. Also, the molecule was classed as inactive in [4] and in assay [7].
Take `NC1CCC(CC2CCC(N)CC2)CC1` (stereo unspecified): the Potency entry in [1], in assay [8], in assay [9], in assay [5] and in assay [6] was “inactive” in each case. Further, the molecule was called inactive in assay [4] and in assay [7].
Turning to `CCC[CH2][Sn]([CH2]CCC)([CH2]CCC)[O][Sn]([CH2]CCC)([CH2]CCC)[CH2]CCC`, the activation in assay [1] is -11.2% [at 8.08 µM] (inactive). In addition, the Potency in assay [3] was 0.377 µM (active); in assay [8], 1.68 µM (active); in assay [9] it was 0.0752 µM (active). The fluorescence, relative to Rose Bengal in assay [4] was -0.33% [at 3.72 µM] (inactive). In addition, in assay [5], the fluorescence, % of fluorescein control was -0.0029% [at 3.72 µM] (inactive). Besides, in [7], the fluorescence, % of fluorescent control is -0.182% [at 3.72 µM] (inactive).
Take `CNN`: the Potency result in assay [2], in assay [3], in [8], in [9], in [5] and in assay [6] was “inactive” each time. Moreover, the molecule was called inactive in assay [4] and in assay [7].
With `Oc1cc(Cl)c(Cl)c(Cl)c1Cl`, the Potency entry in [1], in assay [3], in [5] and in assay [6] was “inactive” throughout. Besides, the call in [4] and in [7] was inactive.
Take `C1=CCC=C1`: the Potency result in assay [2], in assay [3], in assay [8] and in assay [5] was “inactive” each time. Further, the outcome in assay [4] and in assay [7] was inactive.
Turning to `CN(C)c1ccc(N)cc1`, the Potency result in assay [2], in assay [3], in assay [8], in [5] and in assay [6] was “inactive” in each case. Besides, the Potency in [9] was 8.42 µM (active). For the same molecule, the call in assay [4] and in assay [7] was inactive.
